In PubChem BioAssay (NCATS):
Results filed as inconclusive are left out. Activity calls are given as the source filed them. Calls follow the shape of the dose curve; as a rule, active = well fitted cell-killing curve with a large enough effect; inconclusive = small, poorly fitted or top-dose-only effect, or effect the other way; inactive = flat fitted curve, though single readings scatter.

Legend:
Assay in all cases: Primary qHTS to identify gynecologic anti-cancer compounds using libraries of approved drugs and bioactive compounds (AID 1345084); also: nearly all actives have a fitted effect of over 55% in size
[1] = test system: C33A; settings: Gynecologic cancer cell panel viability, ATPlite luminescence, 48 h; series mostly up to 57.5 µM
How it was run: (§1)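 Measured: luminescence after ATPlite addition (15 min, RT). Exposure: 48 h, 37 C, 5% CO2.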

[2] = test system: CAOV3; settings: Gynecologic cancer cell panel viability, ATPlite luminescence, 48 h; series mostly up to 57.5 µM
How it was run: as §1

[3] = test system: CASKI; settings: Gynecologic cancer cell panel viability, ATPlite luminescence, 48 h; series mostly up to 57.5 µM
How it was run: as §1

[4] = test system: Es-2; settings: Gynecologic cancer cell panel viability, ATPlite luminescence, 48 h; series mostly up to 57.5 µM
How it was run: as §1

[5] = test system: HeLa; settings: Gynecologic cancer cell panel viability, ATPlite luminescence, 48 h; series mostly up to 57.5 µM
How it was run: as §1

[6] = test system: Hek293T; settings: Gynecologic cancer cell panel viability, ATPlite luminescence, 48 h, control line for the selectivity index; series mostly up to 57.5 µM
How it was run: as §1

[7] = test system: JEG-3; settings: Gynecologic cancer cell panel viability, ATPlite luminescence, 48 h; series mostly up to 57.5 µM
How it was run: as §1

[8] = test system: OV90; settings: Gynecologic cancer cell panel viability, ATPlite luminescence, 48 h; series mostly up to 57.5 µM
How it was run: as §1

[9] = test system: PA-1; settings: Gynecologic cancer cell panel viability, ATPlite luminescence, 48 h; series mostly up to 57.5 µM
How it was run: as §1

[10] = test system: SKOV3; settings: Gynecologic cancer cell panel viability, ATPlite luminescence, 48 h; series mostly up to 57.5 µM
How it was run: as §1

[11] = test system: Tov-21-G; settings: Gynecologic cancer cell panel viability, ATPlite luminescence, 48 h; series mostly up to 57.5 µM
How it was run: as §1

[12] = test system: Tov112D; settings: Gynecologic cancer cell panel viability, ATPlite luminescence, 48 h; series mostly up to 57.5 µM
How it was run: as §1
% is scaled to controls: 0 for no effect and ±100 for the full control effect.

C=C1C[C@]23C[C@H]1CC[C@H]2[C@]1(C)CC[C@H](O)[C@@](C)(C(=O)O)[C@H]1[C@@H]3C(=O)O
inactive: Potency [1] | Potency [2] | outcome [3] | Potency [4] | Potency [5] | Potency [6] | Potency [7] | Potency [8] | Potency [9] | Potency [10] | Potency [11] | Potency [12]

COC(=O)[C@H](c1ccccc1Cl)N1CCC2SC(=O)C=C2C1 (stereo partly specified)
inactive: Potency [1] | Potency [2] | outcome [3] | Potency [4] | Potency [5] | Potency [6] | Potency [7] | Potency [8] | Potency [9] | Potency [10] | Potency [11] | Potency [12]

CC(=O)/C=C/C1(O)C(C)CC(O[C@@H]2O[C@H](CO)[C@@H](O)[C@H](O)[C@H]2O)CC1(C)C (stereo partly specified)
inactive: Potency [1] | Potency [2] | outcome [3] | Potency [4] | Potency [5] | Potency [6] | Potency [7] | Potency [8] | Potency [9] | Potency [10] | Potency [11] | Potency [12]

COc1cc([C@@H](O[C@@H]2O[C@H](CO)[C@@H](O)[C@H](O)[C@H]2O)[C@@H]2CO[C@H](c3ccc(O)c(OC)c3)[C@H]2CO)ccc1O
inactive: Potency [1] | Potency [2] | outcome [3] | Potency [4] | Potency [5] | Potency [6] | Potency [7] | Potency [8] | Potency [9] | Potency [10] | Potency [11] | Potency [12]

Cc1ncc([N+](=O)[O-])n1C[C@H](O)CN1CCOCC1
inactive: Potency [1] | Potency [2] | outcome [3] | Potency [4] | Potency [5] | Potency [6] | Potency [7] | Potency [8] | Potency [9] | Potency [10] | Potency [11] | Potency [12]

NC1Nc2ccccc2C1(N)CC1NC(=O)C(Cc2ccccc2)NC(=O)C(Cc2ccccc2)NC1=O (stereo unspecified)
inactive: Potency [1] | Potency [2] | outcome [3] | Potency [4] | Potency [5] | Potency [6] | Potency [7] | Potency [8] | Potency [9] | Potency [10] | Potency [11] | Potency [12]

C[C@@H]1O[C@@H](O[C@H]2[C@H](O[C@H]3[C@H](O[C@H]4CC[C@@]5(C)C(CC[C@]6(C)C5CC=C5[C@@H]7CC(C)(C)C[C@@H](O)[C@]7(C)CC[C@]56C)[C@@]4(C)CO)O[C@H](C(=O)O)[C@@H](O)[C@@H]3O)O[C@H](CO)[C@H](O)[C@@H]2O)[C@H](O)[C@H](O)[C@H]1O (stereo partly specified)
inactive: activity change, negative = cytotoxicity [1] -1.56% [at 11.6 µM] | activity change, negative = cytotoxicity [2] 6.93% [at 11.6 µM] | activity change, negative = cytotoxicity [3] 9.29% [at 11.6 µM] | activity change, negative = cytotoxicity [4] 0.369% [at 11.6 µM] | activity change, negative = cytotoxicity [5] 7.52% [at 11.6 µM] | activity change, negative = cytotoxicity [6] -1.54% [at 11.6 µM] | activity change, negative = cytotoxicity [7] 7.46% [at 11.6 µM] | activity change, negative = cytotoxicity [8] 7.08% [at 11.6 µM] | activity change, negative = cytotoxicity [9] 4.96% [at 11.6 µM] | activity change, negative = cytotoxicity [10] 11% [at 11.6 µM] | activity change, negative = cytotoxicity [11] 5.74% [at 11.6 µM] | activity change, negative = cytotoxicity [12] 0.964% [at 11.6 µM]

CC(C)C1NC(=O)C(CC2(O)c3ccccc3N3C(=O)C(Cc4ccccc4)NC32)NC1=O (stereo unspecified)
inactive: Potency [1] | Potency [2] | outcome [3] | Potency [4] | Potency [5] | Potency [6] | Potency [7] | Potency [8] | Potency [9] | Potency [10] | Potency [11] | Potency [12]

C=C(C(=O)O)[C@@H]1CC[C@@]2(C)CC[C@@H](O)C(=C)C2C1 (stereo partly specified)
inactive: Potency [1] | Potency [2] | outcome [3] | Potency [4] | Potency [5] | Potency [6] | Potency [7] | Potency [8] | Potency [9] | Potency [10] | Potency [11] | Potency [12]

CCN(CCN(C)C)C(=O)CNCc1cc(C(N)=O)ccn1
inactive: Potency [1] | Potency [2] | outcome [3] | Potency [4] | Potency [5] | Potency [6] | Potency [7] | Potency [8] | Potency [9] | Potency [10] | Potency [11] | Potency [12]

CC(C)(C)NS(=O)(=O)c1ccc(-c2ccc3[nH]nc(N)c3c2)cc1
inactive: Potency [1] | Potency [2] | outcome [3] | Potency [4] | Potency [5] | Potency [6] | Potency [7] | Potency [8] | Potency [9] | Potency [10] | Potency [11] | Potency [12]

CC(=O)N[C@H](Cc1c[nH]c2ccccc12)C(=O)OCc1cc(C(F)(F)F)cc(C(F)(F)F)c1
inactive: Potency [1] | Potency [2] | outcome [3] | Potency [4] | Potency [5] | Potency [6] | Potency [7] | Potency [8] | Potency [9] | Potency [10] | Potency [11] | Potency [12]

CC1(C)COC(=O)[C@@H]1O[C@@H]1O[C@H](CO)[C@@H](O)[C@H](O)[C@H]1O
inactive: Potency [1] | Potency [2] | outcome [3] | Potency [4] | Potency [5] | Potency [6] | Potency [7] | Potency [8] | Potency [9] | Potency [10] | Potency [11] | Potency [12]
